In PubChem BioAssay (NCI):
The panel holds about 79,000 compounds, 15% with a hit somewhere; the sample as a whole holds those more often. Active and inactive are the calls of the source. Rule as the data show it: active = growth inhibition above about 70%; inactive = the rest.

Legend:
[1] = NCI Yeast Anticancer Drug Screen. Data for the rad50 strain (AID 155);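 also: 0% = growth of vehicle-only cultures of the same strain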; details: S. cerevisiae rad50 strain growth inhibition; at 50.0 µM; active compounds read high
Outline: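 Inhibition values express reduced yeast growth in compound-treated cultures relative to vehicle-treated controls.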

[2] = NCI Yeast Anticancer Drug Screen. Data for the mec2-1 strain (AID 157); details: S. cerevisiae mec2-1 strain, at 50.0 µM, active compounds read high
Outline: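 Yeast mec2-1 mutant treated with compound. Readout: growth inhibition vs vehicle controls.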

[3] = NCI Yeast Anticancer Drug Screen. Data for the sgs1 mgt1 strain (AID 161);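 also: 0% = growth of cultures given vehicle only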; details: S. cerevisiae sgs1 mgt1 strain, at 50.0 µM, active compounds read high
Outline: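 Test agents were incubated with a DNA-repair-mutant yeast strain. Growth was then read and compared against vehicle-treated controls.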

[4] = NCI Yeast Anticancer Drug Screen. Data for the cln2 rad14 strain (AID 165);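 also: 0% = growth equal to vehicle treated cultures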; details: S. cerevisiae cln2 rad14 strain, at 50.0 µM, active compounds read high
Outline: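 cln2 rad14 yeast strain; compound exposure; growth inhibition read vs vehicle controls.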

[5] = NCI Yeast Anticancer Drug Screen. Data for the bub3 strain (AID 167); details: S. cerevisiae bub3 mutant strain, at 50.0 µM, active compounds read high
Outline: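 Steps: expose the mutant yeast strain to compound; grow alongside vehicle-treated cultures; measure growth; express inhibition against the vehicle cultures.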

[6] = NCI Yeast Anticancer Drug Screen. Data for the mlh1 rad18 strain (AID 175); details: S. cerevisiae mlh1 rad18 strain growth inhibition; at 50.0 µM; active compounds read high
Outline: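 Yeast w/ defined DNA-repair lesions; compound exposure; growth vs vehicle controls → % inhibition.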

Measured: growth inhibition

C[N+]1(C)N=C([O-])N(CCCCCCN2C(=O)[N+](C)(C)N=C2[O-])C1=O
inactive: [1] 10.3% | [2] -13.1% | [3] 15.1% | [4] 9.55% | [5] 8.65% | [6] 15%

O=C1NC(=O)C(c2ccco2)N1 (stereo not given)
inactive: [1] 3.7% | [2] -1.55% | [3] -12.2% | [4] 4.8% | [5] -16.7% | [6] 8.2%

O=C1c2ccccc2C(=O)c2c1ccc1c2[nH]c2ccccc21
inactive: [1] 2.15% | [2] -4.8% | [3] 3.75% | [4] -67.2% | [5] 0.8% | [6] -4.85%

c1ccc2c(c1)nnn2CN1CCOCC1
inactive: [1] -6.3% | [2] 17.1% | [3] -26.6% | [4] -22.9% | [5] 3.15% | [6] 5.7%

c1ccc(C2=NC(c3ccccc3)(c3ccccc3)N=C2c2ccccc2)cc1
inactive: [1] 2.75% | [2] 10.7% | [3] -11.2% | [4] -10.1% | [5] -8.55% | [6] 2.5%

O=c1[nH]c(=O)n(C2CC(O)C(CO)O2)cc1C#Cc1ccc(C(F)(F)F)cc1 (stereo not given)
inactive: [1] 13.1% | [2] -3.4% | [3] 5% | [4] -2.45% | [5] 19.2% | [6] -13.7%

O=C(/C=C/c1c(-c2ccccc2)[nH]c2ccccc12)c1cccc([N+](=O)[O-])c1
inactive: [1] 43% | [2] 17.1% | [3] 42% | [4] 20.9% | [5] 19.9% | [6] 36.2%

Cc1ccc(-n2cnc3c(=O)[nH]cnc32)cc1N
inactive: [1] -12.6% | [2] 5.45% | [3] 3.3% | [4] -9.9% | [5] -6.25% | [6] 11.2%

COc1c(NC(=O)c2c(Br)c(Br)c(Br)c(Br)c2C(=O)O)cccc1[N+](=O)[O-]
inactive: [1] 1.5% | [2] 6.65% | [3] 7.65% | [4] -4.2% | [5] -1.2% | [6] 17.1%

COc1ccc2c(c1)CCCN2C(=N)c1ccc([N+](=O)[O-])cc1
inactive: [1] -24.5% | [2] -4.1% | [3] -9.95% | [4] -52.9% | [5] 22.6% | [6] -11.5%

Nc1c(N=Nc2ccc(S(=O)(=O)Nc3cnccn3)cc2)cc(S(=O)(=O)O)c2ccccc12
inactive: [1] 10.6% | [2] -2.45% | [3] 8.3% | [4] 5.9% | [5] 9.8% | [6] 26.6%

CC1OS(=O)(=O)CS(=O)(=O)OC1C (stereo not given)
inactive: [1] -50.1% | [2] -24.9% | [3] -12.8% | [4] -61.4% | [5] 4.8% | [6] -6.15%

C/C(Cl)=C/CC1(C)CCCC(C)(C)CC1=O (stereo not given)
inactive: [1] 6.4% | [2] 7.4% | [3] 1.5% | [4] 2.05% | [5] 1.85% | [6] -10.3%

COc1cc(OC)c(C(=O)c2ccccc2N)c(OC)c1
inactive: [1] -3.2% | [2] -0.35% | [3] -1.5% | [4] 6.55% | [5] -8.45% | [6] 9.4%

N#CSc1nc[nH]c1C(N)=O
inactive: [1] -38.2% | [2] -12.4% | [3] 3.45% | [4] -16.6% | [5] -26.3% | [6] -4.4%

O=[N+]([O-])c1ccc(S(=O)(=O)SC(F)(F)F)cc1
inactive: [1] 14.7% | [2] 3.85% | [3] -1% | [4] -47.1% | [5] -3.25% | [6] 11.3%

CCOC(=O)CC(C)C1(C=O)CCCCC1=O (stereo not given)
inactive: [1] -3.2% | [2] -30.3% | [3] -11.7% | [4] 7.25% | [5] -19.5% | [6] -17.4%

CC1OC(OC2C(Oc3cc(O)c4c(c3)O[C@H](c3ccc(O)cc3)CC4=O)OC(CO)C(O)C2O)C(O)C(O)C1O (stereo not given in full)
inactive: [1] 5.65% | [2] -12% | [3] -5.65% | [4] -3.6% | [5] -0.1% | [6] -46.2%

CCN(CC)Cc1cc(Nc2cc(C)nc(/N=C(\N)Nc3cc(Cl)cc(Cl)c3)n2)ccc1O
inactive: [2] 69.2% | [4] 10.2% | [5] 7.95%
active: [1] 95.2% | [3] 97.2% | [6] 91.1%

C/C(=N\N)c1ccc(Cl)cc1O
inactive: [1] 7.45% | [2] -34.2% | [3] 7.2% | [4] 4.25% | [5] 3.5% | [6] 16%

CCC(C)Nc1ncnc2c1cnn2C (stereo not given)
inactive: [1] -14.2% | [2] -27.9% | [3] -16.8% | [4] -32.5% | [5] -25.4% | [6] -10.9%

NC(N)=NC(N)=Nc1cnccn1
inactive: [1] 13.7% | [2] 6.8% | [3] 2.5% | [4] 15.8% | [5] -10.5% | [6] 15.2%

COc1ccc(/C=C/c2ccc3ccccc3n2)cc1
inactive: [1] 3.3% | [2] -20.6% | [3] 1.65% | [4] -46.1% | [5] 9.45% | [6] -16%

CCOc1ccc(NC(=O)c2c(N/N=C/c3ccc(OC)cc3)nc(=O)[nH]c2C)cc1
inactive: [1] -14.2% | [2] -31.5% | [3] -21.6% | [4] -8.7% | [5] -15.6% | [6] -28.7%

CCc1cccc(C(C)C)c1NC(=O)C(=O)C(Cc1nc2ccccc2[nH]c1=O)C(=O)OC (stereo not given)
inactive: [1] 37.8% | [2] 8.6% | [3] 3.85% | [4] -57.9% | [5] 2.4% | [6] 15.4%

N/N=C(/c1ccc(Cl)cc1)N1CCOCC1
inactive: [1] 15.4% | [2] 1.1% | [3] 3.8% | [4] -8.6% | [5] -18% | [6] 5.35%

O=c1[nH]c2ccccc2nc1/C=C/NC(=S)Nc1ccccc1
inactive: [1] -11.4% | [2] -18.1% | [3] -20% | [4] 6% | [5] -0.95% | [6] -2.2%

CCCCCCCCCC[C@@H](OC(C)=O)[C@@H]1CC[C@@H]([C@@H]2CC[C@@H]([C@@H](O)CC#C/C=C/CCCCCCC[C@@]3(Sc4ccccc4)C[C@H](C)OC3=O)O2)O1
inactive: [1] -27.9% | [2] -8.2% | [3] -16.1% | [4] 4.25% | [5] -15.3% | [6] -12.1%

O=[N+]([O-])c1cc(Br)cc2c1nc(NCCO)c1ccccc12
active: [1] 90.8% | [2] 79.5% | [3] 96.8% | [4] 88.2% | [5] 86.8% | [6] 97%

O=C(O)CC(c1ccccc1)C(CC(=O)O)c1ccccc1.[NH-]C1CCCCC1[NH-].[Pt+2] (stereo not given)
inactive: [1] 37.2% | [2] 7.8% | [3] -49.9% | [4] -5.55% | [5] -36.9% | [6] -5.6%

C=C(C)C1CC(=O)C2(C)C(C1)OC(=O)C2C(=O)OCC (stereo not given)
inactive: [1] 11.6% | [2] -0.65% | [3] -8.3% | [4] 8.95% | [5] 0.1% | [6] -6.65%

O=C1C=CC(=O)c2c1ccc1c3ccccc3n(CCCCCn3c4ccccc4c4ccc5c(c43)C(=O)C=CC5=O)c21
inactive: [1] -20.8% | [2] -9.85% | [3] -18.2% | [4] 0.8% | [5] -28.4% | [6] -19%

CN(C)CCCNC(=S)S
inactive: [1] -17% | [2] -28.6% | [3] 5.25% | [4] 11.2% | [5] -22.1% | [6] -4.35%

CC(=C/c1ccccc1)/C=C1/SC(=S)N(C=C2C(=O)NC(=O)NC2=O)C1=O
inactive: [1] 54.9% | [2] 54.1% | [3] 32.4% | [4] 50.2% | [5] 50.5% | [6] 43.2%

O=C(Nc1ccc(O)cc1)c1ccccc1O
inactive: [1] 31.6% | [2] -20.4% | [3] 14.3% | [4] -5.95% | [5] 15.4% | [6] 1.25%

O=C(O)COc1ccc(C2CCCCC2)cc1
inactive: [1] 5.1% | [2] 3.3% | [3] -7.65% | [4] 21.8% | [5] -4.9% | [6] -1.95%

O=C(OCC1OC(OC(=O)c2ccccc2)C(F)C1OC(=O)c1ccccc1)c1ccccc1 (stereo not given)
inactive: [1] -2.65% | [2] -18.6% | [3] 7.15% | [4] -20.1% | [5] -8.25% | [6] 7.9%

N#CCCSC(=S)C1CCCCC1=N (stereo not given)
inactive: [1] -5.3% | [2] 0.8% | [3] 12.8% | [4] -112% | [5] -24.9% | [6] -2.25%

COc1cc(C)ccc1C(=O)C[n+]1ccc2ccccc2c1
inactive: [1] -41.3% | [2] -1.35% | [3] -25.9% | [4] -56.1% | [5] -1.55% | [6] -2.5%

NC1=NC=N/C(=N\c2ccccn2)C1N (stereo not given)
inactive: [1] -13.3% | [2] -9.95% | [3] -5.4% | [4] -32.2% | [5] -11.2% | [6] -8.6%
